Pf growth 48h: inhibits P. falciparum growth in the first generation, 48 h. AID 504832. P. falciparum luciferase growth in erythrocytes, 48 h. 5.9% of 310,000 active. Potency, µM (doses to about 28.7 µM), hits mostly inhibitors
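Luciferase-expressing P. falciparum in infected erythrocytes (2% hematocrit, 0.1% parasitemia final) in RPMI 1640/0.5% Albumax were exposed to compound for 48 hours at 37 C, 5% CO2; growth read as luminescence.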
Sm TGR inh: blocks Schistosoma mansoni thioredoxin glutathione reductase | purified TGR, DTNB reduction, TNB absorbance 405 nm | Potency, µM (titrated, usually from 114 µM), hits mostly inhibitors | 3% of 360,000 active | Q962Y6; also: nearly all actives have a fitted effect of over 60% in size
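First, TGR (20 nM dispensed) and NADPH were mixed with compound. Second, a 15 min room-temperature incubation followed. Third, further NADPH and then DTNB were added to start the reaction. Finally, TNB absorbance was monitored kinetically.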
HCMV inh: inhibitors of human cytomegalovirus; HFF cells, HCMV-luciferase reporter, 72 h; hits give low values; activity change, negative = inhibition, % at 57.5 µM; 4.5% of 410,000 active; AID 1259415; in the data active = activity change below about -60%; inconclusive = no clear call, values can overlap the other calls; inactive = above about -39%
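Cell-based, HFFs, 1000 cells/well, 16 h 37C; cpds in DMSO + HCMV-luc, MOI 1 PFU/cell; 72 h 37C; OneGlo luminescence after 5 min RT; norm. to buffer vs Salinomycin 10uM.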
FBPA Giardia inh: inhibitors of Giardia lamblia fructose-1,6-bisphosphate aldolase; A8B2U2; purified Giardia FBPA; Potency, µM (series often up to 59.6 µM), usual class: inhibitors; 0.71% of 290,000 active; AID 2451; also: nearly all actives have a fitted effect of over 55% in size
Target sequence (A8B2U2 whole entry, looked up): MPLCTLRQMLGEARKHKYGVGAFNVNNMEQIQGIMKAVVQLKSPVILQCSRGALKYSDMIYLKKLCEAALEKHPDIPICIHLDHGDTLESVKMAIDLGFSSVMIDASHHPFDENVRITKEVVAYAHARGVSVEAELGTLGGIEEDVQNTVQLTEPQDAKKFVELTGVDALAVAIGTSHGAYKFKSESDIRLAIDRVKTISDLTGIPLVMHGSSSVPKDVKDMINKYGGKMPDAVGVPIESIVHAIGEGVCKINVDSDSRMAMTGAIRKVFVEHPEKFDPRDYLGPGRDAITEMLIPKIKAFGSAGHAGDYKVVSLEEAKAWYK
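40 nM FBPA preincubated 10 min at RT with compound (up to 57.5 uM final), then substrate plus GAPDH/TPI/NAD/arsenate coupling and diaphorase/resazurin added. Fluorescence read after 20 min at RT, 525/598 nm.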
Pf growth 96h: P. falciparum growth inhibition at 96 hour, primary screen for plastid delayed-death inhibitors | P. falciparum luciferase reporter growth, 96 h | Potency, µM (top dose mostly 28.7 µM), most hits filed as inhibitors | 6.9% of 320,000 active
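Parasite growth measured via integrated firefly luciferase reporter in P. falciparum. Infected erythrocytes at 2% hematocrit, 0.05% parasitemia final were treated 96 hours at 37 C under 5% CO2, and luminescence was read.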
Hits are given with their value; . = inactive; ? = inconclusive; / = no result given; [ ] = another dose, or the depositor's remark. Rows were chosen to be rich in hits. Some 14% of all compounds tested hit in one or more screens of this group. Unless noted, calls follow the shape of the dose curve; as a rule, active = well fitted curve in the direction sought with a large enough effect; inconclusive = small, poorly fitted or top-dose-only effect, or another doubt; inactive = no such curve, though single readings can be large; an effect the other way counts as inactive or inconclusive.

SMILES | Pf growth 48h | Sm TGR inh | HCMV inh | FBPA Giardia inh | Pf growth 96h
CCOC(=O)C1=C(C)N(C)C(=O)NC1c1c(O)ccc2ccccc12 (stereo not drawn) | / | . | . | . | .
COc1ccccc1N1CCN(C(=O)CCCn2nc(C)c([N+](=O)[O-])c2C)CC1 | . | . | . | . | 10µM
CCOC(=O)N1CCN(Cc2nc3cc(NC(=O)c4ccc(F)cc4)ccc3n2C(C)C)CC1 | / | . | -85 | / | /
COc1cc(OC)cc(-c2c(-c3cccs3)c3cc(-c4ccn[nH]4)ccc3n2C)c1 | 4.7µM | . | . | / | ?
COc1ccc(-c2cc(C(F)F)n3ncc(C(=O)n4ccnc4C)c3n2)cc1 | . | 89µM | . | . | .
O=C1C(c2ccccc2)=C(N2CC2)c2ccccc21 | 5.9µM | . | . | . | 3.7µM
C=CCNC(=S)NNC(=O)COc1ccc(Br)cc1 | . | . | -61 | . | 5.9µM
COc1cc2cc(CN(CCCN3CCOCC3)C(=O)Nc3ccc(F)cc3)c(=O)[nH]c2cc1OC | 13.1µM | . | . | . | .
Cc1cc(C)n(C(C)CC(=O)Nc2ccc(Cl)cc2C)n1 (stereo not drawn) | / | . | . | / | /
CCc1cccc2sc(N3CCN(C(=O)C4CC4)CC3)nc12 | / | . | . | / | /
COCCCn1cnc2c(c1=O)c1nc3ccccc3nc1n2CCc1ccccc1 | ? | . | . | . | ?
CN1C=CC(=C2C(=O)c3ccccc3C2=O)C=C1 | / | .[11.4 µM] | / | . | ?
CC(=O)Nc1ccc(S(=O)(=O)N2CCN(C(=O)c3ncoc3-c3ccc(F)cc3)CC2)cc1 | . | . | . | . | ?
Cc1ccc(S(=O)(=O)NC(C(=O)Oc2ccc3ccc(=O)oc3c2)c2ccccc2)cc1 (stereo not drawn) | . | ? | . | . | .
CC(C)CNC(=O)C(=O)Nc1ccc2c(c1)N(S(=O)(=O)c1cccs1)CCC2 | ? | . | . | / | 10µM
CC(C)(C)c1ccc(NC(=O)COC(=O)c2ccc([N+](=O)[O-])s2)cc1 | . | . | . | . | .
CCOCC(O)CSCc1ccc(Cl)cc1 (stereo not drawn) | . | 10µM | . | . | .
O=C(NN1C(=O)c2ccccc2C1=O)C1C2CCCCC21 (stereo not drawn) | . | . | . | . | .
CCOc1ccccc1NC(=O)C1CCN(c2ccc(S(=O)(=O)N3CCCC3)cc2)CC1 | 4.65µM | . | . | . | .[5.75 µM]
O=C(N=Nc1c(O)n(Cc2ccccc2)c2ccccc12)c1ccc(O)cc1 | ? | . | . | . | 11.7µM
CCN(CC)C(=O)CSc1nc(-c2cccs2)cc(-c2cccs2)c1C#N | 8.3µM | ? | ? | . | ?
O=C1c2ccccc2/C(=C\c2ccc3[nH]ccc3c2)N1c1ccccc1 | / | / | -66 | / | /
COc1ccc(-c2oc3ccccc3c2C(=O)OCc2ccc(O)cc2)cc1 | . | . | . | . | .
CCN1CCN(c2ccc([N+](=O)[O-])cc2C=C2C(=O)NC(=O)NC2=O)CC1 | . | 12.6µM | . | . | .
COC(=O)c1cccc(C23CC4(C2)[C@H](CN(Cc2ccc(-c5ccccc5)cc2)[C@@H]4c2ccccc2)C3c2ccccc2)c1 (stereo partly drawn) | 12µM | ? | . | . | 1.7µM
SMILES | Pf growth 48h | Sm TGR inh | HCMV inh | FBPA Giardia inh | Pf growth 96h
O=c1[nH]c(=O)n(Cc2ccccc2)c2c1CCC2 | . | . | . | . | /
CCOc1cc(/C=N/NC(N)=O)cc(Br)c1OCc1ccccc1F | . | . | . | . | .
C=CCNc1nc(-c2ccccc2)nc(-n2ccnc2)n1 | 13µM | . | . | . | ?
CC(C)(C)c1ccc(C(=O)N/N=C/c2ccccn2)cc1 | ? | . | . | . | .
Cc1cc(NC(=O)CCl)no1 | 2.9µM | 8.9µM | -82 | . | .
Cc1cc(C)cc(NC(=O)c2cccc(N3C(=O)C4C5C=CC(C5)C4C3=O)c2)c1 (stereo not drawn) | ? | . | . | . | 4.65µM
CC1CC2OC2/C=C\C=C/C(=O)Cc2c(Cl)c(O)cc(O)c2C(=O)O1 (stereo not drawn) | / | / | / | . | /
CCOC(=O)N1CCN(Cc2nc3ccc([N+](=O)[O-])cc3c(=O)n2-c2ccc(OC)cc2OC)CC1 | / | 40µM | . | . | .
CCc1ccc(C2NC(c3ccc(CC)cc3)C([N+](=O)[O-])C(C)(C)C2[N+](=O)[O-])cc1 (stereo not drawn) | ? | . | . | . | 13µM
O=C(c1ccccc1)N1CCN(C(=O)c2nn3c(C(F)(F)F)cc(-c4ccccc4)nc3c2Br)CC1 | 8.28µM | . | . | . | .
COc1ccc(CNC(=O)CN2CCC(NC(=O)c3cccc(OC)c3)CC2)cc1 | / | / | . | / | /
Cc1nnc(SCC(=O)Nc2ccc3c(c2)OCO3)o1 | . | . | -60.0 | . | 13.1µM
COc1ccc(C(=O)NNC(=O)C2CC=CCC2)cc1 (stereo not drawn) | . | . | . | . | 2.33µM
CSCCC(NC(=O)c1ccco1)C(=O)Nc1ccncc1 (stereo not drawn) | . | . | / | . | .
CCOC(=O)C1=C(N)N(c2ccccc2)C2=C(C(=O)CCC2)C1c1cccnc1 (stereo not drawn) | . | . | ? | . | 5.22µM
C=CCOc1ccc(/C=C2/C(=O)ON=C2C)cc1OC | .[0.00184 µM] | . | . | . | .
CC1=C(C(=O)N2CCCCCC2)CC(CC(=O)NC2CC2)C(=O)N1Cc1ccccc1 (stereo not drawn) | / | / | . | / | /
O=C(CC(=O)NN=Cc1ccc2c(c1)CCC2)NN=Cc1ccc2c(c1)CCC2 | / | / | . | / | /
COc1cccc(NC(=O)C(=O)NCCCn2ccnc2)c1 | . | . | -64 | . | ?
CCOc1ccc(C(=O)O/N=C(\N)c2ccccn2)cc1 | . | . | -91 | . | .
Cc1ccc(S(=O)(=O)/C(C#N)=C/c2c(N3CCOCC3)nc3c(C)cccn3c2=O)cc1 | 2.1µM | . | . | . | .
COC(=O)Cc1[nH]n(-c2ccccc2)c(=O)c1C(C)=Nc1ccccc1 | . | . | ? | . | .
CCN(CC)C1CCN(C(=O)c2ccc(OC3CCN(C(=O)CCOC)CC3)cc2)C1 (stereo not drawn) | / | / | . | / | /
CCCCCOC(=O)CSc1ncnc2sc3c(c12)CCC(C)C3 (stereo not drawn) | / | . | . | / | /
CC(C)Cc1nc2ccccc2n1CCc1ccccc1 | 9.3µM | . | ? | . | 6.6µM
SMILES | Pf growth 48h | Sm TGR inh | HCMV inh | FBPA Giardia inh | Pf growth 96h
CCOC(=O)C1CCCN(CCC(=O)Nc2ccccc2C)C1 (stereo not drawn) | . | . | . | . | .
CCC1(CCC(C)C)SC(N)=NC1=O (stereo not drawn) | / | / | . | / | /
Cc1cc(C(=O)COc2ccc(-c3nnco3)cc2)c(C)n1Cc1ccccc1 | ? | ? | -69.6 | . | ?
c1ccc2c(c1)ncn2CCn1cnc2ccccc21 | / | .[11.4 µM] | . | . | .
O=C(NC(=S)Nc1ccc(Br)cn1)c1cncc(Br)c1 | . | . | . | . | 13µM
CC(=O)OCC1OC(n2ccc3ccccc32)C(OC(C)=O)C(OC(C)=O)C1OC(C)=O (stereo not drawn) | . | . | . | . | /
Cc1ccc(NC(=O)CN2C(=O)C(c3ccc(F)cc3)=NC2(C)C)c(C)c1 | / | . | . | / | /
COc1ccc(C(C)NC(=O)c2ccccc2)cc1 (stereo not drawn) | . | . | . | . | /
Cc1ccc(C(=O)COc2ccc3c(C)cc(=O)oc3c2)cc1 | ? | . | . | . | .
COc1ccc(OC)c(NC(=O)CSc2nn3c(=O)c(C)nnc3s2)c1 | . | . | . | / | .
